Drawing on paper PMC12820563, “FoxP3 forms a head-to-head dimer in vivo and stabilizes its multimerization on adjacent microsatellites”, this text covers binding signal for 31 sequences.

The full ranking holds about 16,000 sequences; the median of “rpm ratio (pull-down/input)” is about 0.5, and the highest 2% start at about 5.5. This excerpt belongs to a sample that is enriched for the highest values.

The target in this test is T1, MBP-FoxP3dN (Mus musculus, UniProt Q99JB6 188-423).
T1 sequence: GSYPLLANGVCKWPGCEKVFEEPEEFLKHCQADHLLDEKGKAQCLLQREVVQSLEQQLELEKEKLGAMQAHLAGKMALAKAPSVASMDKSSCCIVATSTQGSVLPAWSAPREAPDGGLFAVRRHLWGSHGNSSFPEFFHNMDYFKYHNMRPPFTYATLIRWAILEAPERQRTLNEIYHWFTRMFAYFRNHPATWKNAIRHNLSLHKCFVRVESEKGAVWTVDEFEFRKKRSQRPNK
The experiment in a line: PD-seq (MBP pull-down with sequencing); 20 mM Tris-HCl pH 7.5, 100 mM NaCl, 1.5 mM MgCl2, 0.4 uM protein, 0.1 uM dsDNA library, 30 min, room temperature, amylose pull-down; high values mean tight binding. The settings on record: protein: recombinant; tags: His6-MBP; chain copies: 2; dsDNA, one strand shown. Summed up:
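Binding is the reads-per-million enrichment of pull-down relative to input, pooled across replicates. For this, 0.4 µM His6-MBP-tagged mouse FoxP3 or FoxP1 fragment lacking the N-terminus, made in E. coli, was incubated with 0.1 µM Klenow-filled double-stranded degenerate DNA library for 30 min at room temperature in Tris pH 7.5 buffer with NaCl and MgCl2. Complexes bound to amylose resin were washed three times before proteinase K released the DNA for PCR barcoding and Illumina sequencing.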
Take “GATGATTGTTCTCCCAGCTGATGAATTCCACCTATCGAGTAAACAAATTTTCCTAATCTTTCTGTTCAAGCGCCATCTAC”: the binding signal was 0.432 RPM ratio (pull-down/input). Under “GATGATTGTTCTCCCAGCTGATGAATTCTGCCATTCGAGTAAACAAATTTTCCTAATCTTTCTGTTCAAGCGCCATCTAC” stands 4.97 RPM ratio (pull-down/input); under “GATGATTGTTCTCCCAGCTGATGAATTAGCCGGCTCGAGTAAACAAATTTTCCTAATCTTTCTGTTCAAGCGCCATCTAC”, 0.203 RPM ratio (pull-down/input). To “GATGATTGTTCTCCCAGCTGATGAATTCCTCGCTTCGAGTAAACAAATTTTCCTAATCTTTCTGTTCAAGCGCCATCTAC” belongs 0.285 RPM ratio (pull-down/input). Under “GATGATTGTTCTCCCAGCTGATGAATTTGACGCATCGAGTAAACAAATTTTCCTAATCTTTCTGTTCAAGCGCCATCTAC” stands 1.22 RPM ratio (pull-down/input); under “GATGATTGTTCTCCCAGCTGATGAATTGTTTTGATCGAGTAAACAAATTTTCCTAATCTTTCTGTTCAAGCGCCATCTAC”, 4.03 RPM ratio (pull-down/input). As to “GATGATTGTTCTCCCAGCTGATGAATTAAAGTGCTCGAGTAAACAAATTTTCCTAATCTTTCTGTTCAAGCGCCATCTAC”, the binding signal was 0.358 RPM ratio (pull-down/input). Turning to “GATGATTGTTCTCCCAGCTGATGAATTGTAGCCGTCGAGTAAACAAATTTTCCTAATCTTTCTGTTCAAGCGCCATCTAC”, the binding signal is 0.622 RPM ratio (pull-down/input). Under “GATGATTGTTCTCCCAGCTGATGAATTTAGGCATTCGAGTAAACAAATTTTCCTAATCTTTCTGTTCAAGCGCCATCTAC” stands 5.38 RPM ratio (pull-down/input); under “GATGATTGTTCTCCCAGCTGATGAATTATATTTATCGAGTAAACAAATTTTCCTAATCTTTCTGTTCAAGCGCCATCTAC”, 5.59 RPM ratio (pull-down/input). Under “GATGATTGTTCTCCCAGCTGATGAATTGCTCCAATCGAGTAAACAAATTTTCCTAATCTTTCTGTTCAAGCGCCATCTAC” stands 0.467 RPM ratio (pull-down/input); under “GATGATTGTTCTCCCAGCTGATGAATTGTGTTTTTCGAGTAAACAAATTTTCCTAATCTTTCTGTTCAAGCGCCATCTAC”, 6.66 RPM ratio (pull-down/input). To “GATGATTGTTCTCCCAGCTGATGAATTTACCTCCTCGAGTAAACAAATTTTCCTAATCTTTCTGTTCAAGCGCCATCTAC” belongs 0.573 RPM ratio (pull-down/input); to “GATGATTGTTCTCCCAGCTGATGAATTGTTTGGGTCGAGTAAACAAATTTTCCTAATCTTTCTGTTCAAGCGCCATCTAC”, 4.43 RPM ratio (pull-down/input); to “GATGATTGTTCTCCCAGCTGATGAATTGTATTATTCGAGTAAACAAATTTTCCTAATCTTTCTGTTCAAGCGCCATCTAC”, 5.22 RPM ratio (pull-down/input). On to “GATGATTGTTCTCCCAGCTGATGAATTATTGCAGTCGAGTAAACAAATTTTCCTAATCTTTCTGTTCAAGCGCCATCTAC”, for which the binding signal was 1.18 RPM ratio (pull-down/input). To “GATGATTGTTCTCCCAGCTGATGAATTAAATCTCTCGAGTAAACAAATTTTCCTAATCTTTCTGTTCAAGCGCCATCTAC” belongs 0.29 RPM ratio (pull-down/input).

With “GATGATTGTTCTCCCAGCTGATGAATTCCTCGTATCGAGTAAACAAATTTTCCTAATCTTTCTGTTCAAGCGCCATCTAC”, the binding signal is 0.403 RPM ratio (pull-down/input).

Regarding “GATGATTGTTCTCCCAGCTGATGAATTTGGTCCGTCGAGTAAACAAATTTTCCTAATCTTTCTGTTCAAGCGCCATCTAC”, the binding signal was 0.363 RPM ratio (pull-down/input). To “GATGATTGTTCTCCCAGCTGATGAATTTATTTCTTCGAGTAAACAAATTTTCCTAATCTTTCTGTTCAAGCGCCATCTAC” belongs 3.01 RPM ratio (pull-down/input). Under “GATGATTGTTCTCCCAGCTGATGAATTGTTTTGTTCGAGTAAACAAATTTTCCTAATCTTTCTGTTCAAGCGCCATCTAC” stands 4.09 RPM ratio (pull-down/input); under “GATGATTGTTCTCCCAGCTGATGAATTTCTTAGGTCGAGTAAACAAATTTTCCTAATCTTTCTGTTCAAGCGCCATCTAC”, 0.273 RPM ratio (pull-down/input); under “GATGATTGTTCTCCCAGCTGATGAATTTATGCAATCGAGTAAACAAATTTTCCTAATCTTTCTGTTCAAGCGCCATCTAC”, 4.25 RPM ratio (pull-down/input). Under “GATGATTGTTCTCCCAGCTGATGAATTAGTGTTGTCGAGTAAACAAATTTTCCTAATCTTTCTGTTCAAGCGCCATCTAC” stands 3.93 RPM ratio (pull-down/input); under “GATGATTGTTCTCCCAGCTGATGAATTGTTCCTGTCGAGTAAACAAATTTTCCTAATCTTTCTGTTCAAGCGCCATCTAC”, 0.351 RPM ratio (pull-down/input); under “GATGATTGTTCTCCCAGCTGATGAATTGGTGTTGTCGAGTAAACAAATTTTCCTAATCTTTCTGTTCAAGCGCCATCTAC”, 3.18 RPM ratio (pull-down/input). For the sequence “GATGATTGTTCTCCCAGCTGATGAATTTTGTTGATCGAGTAAACAAATTTTCCTAATCTTTCTGTTCAAGCGCCATCTAC”, the binding signal is 7.34 RPM ratio (pull-down/input). Take “GATGATTGTTCTCCCAGCTGATGAATTTCTGTGGTCGAGTAAACAAATTTTCCTAATCTTTCTGTTCAAGCGCCATCTAC”: the binding signal was 0.335 RPM ratio (pull-down/input). To “GATGATTGTTCTCCCAGCTGATGAATTAGGCATTTCGAGTAAACAAATTTTCCTAATCTTTCTGTTCAAGCGCCATCTAC” belongs 6.35 RPM ratio (pull-down/input).

For the sequence “GATGATTGTTCTCCCAGCTGATGAATTATGATTATCGAGTAAACAAATTTTCCTAATCTTTCTGTTCAAGCGCCATCTAC”, the binding signal was 3.53 RPM ratio (pull-down/input).

In the case of “GATGATTGTTCTCCCAGCTGATGAATTATTTTGTTCGAGTAAACAAATTTTCCTAATCTTTCTGTTCAAGCGCCATCTAC”, the binding signal is 1.15 RPM ratio (pull-down/input).
